This passage reports growth inhibition results from the supplement of paper PMC7556523.

Unmarked numbers belong to inactive results.

The subject of the first test is Sporothrix brasiliensis CBS 133006. Briefly: growth inhibition relative to untreated control; higher = more growth inhibition (more antifungal activity), active = 80 or more; extreme values may be limits of the assay. The settings on record: 1 µM; 48 h. In outline: (§1)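 Before testing, the reference isolates were kept in brain heart infusion broth with 2% glucose at 36°C for 7 days to give yeast-form cells. These cells, at 1 x 10^5 CFU/ml, received library compounds at a final 1 μM and were held 48 h at 35°C in 5% CO2. Growth was checked by eye under an inverted light microscope and quantified spectrophotometrically in quadruplicate, and the value is percent growth inhibition versus untreated cells.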
`Clc1cccc(C(c2ccc(CN3CCNCC3)cc2)n2ccnc2)c1` (stereo unspecified): the growth inhibition was 3%.

As to `CNC(=O)C1Cc2c([nH]c3cc(Cl)ccc23)C2(CCN(CCc3ccccc3)CC2)N1` (stereo unspecified), the growth inhibition is 10.8%.

With `CCc1ccc(S(=O)(=O)Nc2cc(CN3CCN(CCC(C)C)CC3)ccc2C)cc1`, the growth inhibition is 1.75%.

`Cc1nn(C)cc1C(C)Nc1nncc(-c2ccc(C(F)(F)F)cc2)n1` (stereo unspecified): the growth inhibition was 16%.

For `CN1CCN(c2nccc3nc(-c4ccc(F)c(F)c4)[nH]c23)CC1`, the growth inhibition was 0%.

For the molecule `O=C(NC1CC1)c1ccc(CSCc2ccccc2Cl)o1`, the growth inhibition is 6.25%.

Take `CCOc1ccc2cc(-c3nn(CC4CCN(C)CC4)c4ncnc(N)c34)ccc2c1`: the growth inhibition was 1.75%.

On to `Clc1ccc(-n2cc(COc3ccnc4ccccc34)nn2)cc1`, for which the growth inhibition is 13.5%.

For the molecule `CNC(=O)c1cc(S(=O)(=O)N2CCN(c3ccccn3)CC2)cs1`, the growth inhibition was 0%.

`COc1cc2ncnc(NC3CCN(Cc4ccccc4)CC3)c2cc1OC`: the growth inhibition is 8%.

Take `O=C(Nc1ccccc1)c1ccc(-c2cc3ccncc3cc2OC2CCNCC2)s1`: the growth inhibition is 8.75%.

Consider `COc1ccc(-c2cnc3cnc(-c4cccc(OC(C)C)c4)cn23)cc1`, for which the growth inhibition is 10.2%.

`COc1ccc(N(CCc2cccc(C)n2)C(C)=O)cc1`: the growth inhibition was 0%.

In the case of `c1ccc(C[C@@H]2CN(c3nccc(Oc4ccc(-n5ccnc5)cc4)n3)CCN2)cc1`, the growth inhibition was 10.2%.

On to `Nc1ncc(-c2ccc(C(F)(F)F)nc2)cc1-c1ccc(C(F)(F)F)nc1`, for which the growth inhibition is 18.2%.

As for `O=C(Nc1nnc(S)s1)c1cc(Br)ccc1Cl`, the growth inhibition is 6.75%.

For the molecule `COCC(C)NC(=O)CSc1ncnc2sc(-c3ccccc3)cc12` (stereo unspecified), the growth inhibition was 17.8%.

With `c1ccc(Oc2ccc(-c3cc(N4CCOCC4)[nH]n3)cc2)cc1`, the growth inhibition was 4.25%.

With `CC(=O)Nc1ccc(NC(=O)c2cc(-c3cc(Cl)ccc3O)n[nH]2)cc1`, the growth inhibition was 9.5%.

For `O=C(NC1CCCCC1)N1CCN(Cc2ccc3c(c2)OCO3)CC1`, the growth inhibition was 9.25%.

Regarding `c1coc(CNc2nc(N3CCCCC3)nc3ccccc23)c1`, the growth inhibition was 4.25%.

In the case of `CN1CCCN(C(c2ccccc2)c2ccc(Cl)cc2)CC1` (stereo unspecified), the growth inhibition is 6%.

Regarding `O=C(N[C@H](Cc1ccccc1)C(=O)Nc1ccccc1N1CCOCC1)c1cccs1`, the growth inhibition is 7%.

Consider `Cc1noc(C)c1C(=O)N1CCCC(c2[nH]c3c(C)cccc3c2-c2ccncc2)C1` (stereo unspecified), for which the growth inhibition is 7.5%.

For `COc1ccc(-c2cncc3ccc(C(=O)NCCCn4ccnc4)nc23)cc1`, the growth inhibition is 16%.

As to `c1ccc(-c2[nH]c3ccccc3c2C(c2ccccn2)N2CCCC2)cc1` (stereo unspecified), the growth inhibition is 4.25%.

For `CC(C)(CN)c1nc(-c2ccc(Cl)c(O)c2)c(-c2ccnc(N)n2)[nH]1`, the growth inhibition is 7%.

As for `CCn1cnc2c(Nc3cc(F)cc(F)c3)nc(C#N)nc21`, the growth inhibition is 13%.

As for `CCC(=O)Nc1ccccc1C(=O)Nc1ccccn1`, the growth inhibition was 0%.

As for `NC(=O)c1cc(Br)ccc1OCCOc1ccccc1`, the growth inhibition was 23.5%.

With `Cc1c[nH]c(CCNC(=O)c2cc(-c3ccc(Cl)cc3)cs2)n1`, the growth inhibition was 4%.

In the case of `CNc1snc(C)c1C(=O)NCCOc1ccc(OC)cc1`, the growth inhibition was 12.2%.

On to `O=C(C(Cc1c[nH]c2ccccc12)NS(=O)(=O)c1ccc(Cl)cc1)N1CCCCC1` (stereo unspecified), for which the growth inhibition is 5.75%.

`Cc1ccc2cc(C3NC(=O)c4ccccc4N3)c(Cl)nc2c1` (stereo unspecified): the growth inhibition is 8%.

Regarding `CC1=Nc2ccc(Cl)cc2C(c2ccccc2)N1CCNC(=O)CN(C)C` (stereo unspecified), the growth inhibition was 22.8%.

On to `CC(C)(C)C(=O)N(CCCCCCN1C[C@H](O)[C@@H](O)[C@H](O)[C@H]1CO)C1CCCCCC1`, for which the growth inhibition was 6.25%.

For `O=C(c1[nH]nc2c1CCCC2)N1CCN(Cc2ccc3c(c2)OCO3)CC1`, the growth inhibition was 9.75%.

With `CS(=O)(=O)c1cccc(-c2cnc3[nH]cc(-c4ccc(CCC(=O)O)cc4)c3c2)c1`, the growth inhibition was 4.25%.

A further test has as its system Sporothrix schenckii ATCC 32286. The test is described as above. The following applies: 1 µM; 48 h. In outline:
as §1
For `Clc1cccc(C(c2ccc(CN3CCNCC3)cc2)n2ccnc2)c1` (stereo unspecified), the growth inhibition was 7%.

As to `CNC(=O)C1Cc2c([nH]c3cc(Cl)ccc23)C2(CCN(CCc3ccccc3)CC2)N1` (stereo unspecified), the growth inhibition was 0%.

Turning to `CCc1ccc(S(=O)(=O)Nc2cc(CN3CCN(CCC(C)C)CC3)ccc2C)cc1`, the growth inhibition was 21.2%.

As to `Cc1nn(C)cc1C(C)Nc1nncc(-c2ccc(C(F)(F)F)cc2)n1` (stereo unspecified), the growth inhibition was 4.75%.

On to `CN1CCN(c2nccc3nc(-c4ccc(F)c(F)c4)[nH]c23)CC1`, for which the growth inhibition is 0%.

Consider `O=C(NC1CC1)c1ccc(CSCc2ccccc2Cl)o1`, for which the growth inhibition was 2%.

On to `CCOc1ccc2cc(-c3nn(CC4CCN(C)CC4)c4ncnc(N)c34)ccc2c1`, for which the growth inhibition is 15.8%.

Regarding `Clc1ccc(-n2cc(COc3ccnc4ccccc34)nn2)cc1`, the growth inhibition was 10%.

In the case of `CNC(=O)c1cc(S(=O)(=O)N2CCN(c3ccccn3)CC2)cs1`, the growth inhibition was 18.2%.

`COc1cc2ncnc(NC3CCN(Cc4ccccc4)CC3)c2cc1OC`: the growth inhibition is 0%.

Take `O=C(Nc1ccccc1)c1ccc(-c2cc3ccncc3cc2OC2CCNCC2)s1`: the growth inhibition is 11%.

For the molecule `COc1ccc(-c2cnc3cnc(-c4cccc(OC(C)C)c4)cn23)cc1`, the growth inhibition was 12%.

For the molecule `COc1ccc(N(CCc2cccc(C)n2)C(C)=O)cc1`, the growth inhibition is 1.25%.

On to `c1ccc(C[C@@H]2CN(c3nccc(Oc4ccc(-n5ccnc5)cc4)n3)CCN2)cc1`, for which the growth inhibition was 9.5%.

Regarding `Nc1ncc(-c2ccc(C(F)(F)F)nc2)cc1-c1ccc(C(F)(F)F)nc1`, the growth inhibition is 11%.

In the case of `O=C(Nc1nnc(S)s1)c1cc(Br)ccc1Cl`, the growth inhibition is 4%.

As for `COCC(C)NC(=O)CSc1ncnc2sc(-c3ccccc3)cc12` (stereo unspecified), the growth inhibition was 14.2%.

As for `c1ccc(Oc2ccc(-c3cc(N4CCOCC4)[nH]n3)cc2)cc1`, the growth inhibition was 8%.

`CC(=O)Nc1ccc(NC(=O)c2cc(-c3cc(Cl)ccc3O)n[nH]2)cc1`: the growth inhibition is 0%.

With `O=C(NC1CCCCC1)N1CCN(Cc2ccc3c(c2)OCO3)CC1`, the growth inhibition was 17.2%.

In the case of `c1coc(CNc2nc(N3CCCCC3)nc3ccccc23)c1`, the growth inhibition is 13.5%.

Turning to `CN1CCCN(C(c2ccccc2)c2ccc(Cl)cc2)CC1` (stereo unspecified), the growth inhibition is 6.5%.

`O=C(N[C@H](Cc1ccccc1)C(=O)Nc1ccccc1N1CCOCC1)c1cccs1`: the growth inhibition was 7.25%.

Consider `Cc1noc(C)c1C(=O)N1CCCC(c2[nH]c3c(C)cccc3c2-c2ccncc2)C1` (stereo unspecified), for which the growth inhibition is 14%.

In the case of `COc1ccc(-c2cncc3ccc(C(=O)NCCCn4ccnc4)nc23)cc1`, the growth inhibition is 16.5%.

Take `c1ccc(-c2[nH]c3ccccc3c2C(c2ccccn2)N2CCCC2)cc1` (stereo unspecified): the growth inhibition was 12.2%.

As for `CC(C)(CN)c1nc(-c2ccc(Cl)c(O)c2)c(-c2ccnc(N)n2)[nH]1`, the growth inhibition was 21.8%.

`CCn1cnc2c(Nc3cc(F)cc(F)c3)nc(C#N)nc21`: the growth inhibition was 3.75%.

As for `CCC(=O)Nc1ccccc1C(=O)Nc1ccccn1`, the growth inhibition is 1.5%.

As for `NC(=O)c1cc(Br)ccc1OCCOc1ccccc1`, the growth inhibition is 1.25%.

As for `Cc1c[nH]c(CCNC(=O)c2cc(-c3ccc(Cl)cc3)cs2)n1`, the growth inhibition is 0%.

Regarding `CNc1snc(C)c1C(=O)NCCOc1ccc(OC)cc1`, the growth inhibition is 7.5%.

As for `O=C(C(Cc1c[nH]c2ccccc12)NS(=O)(=O)c1ccc(Cl)cc1)N1CCCCC1` (stereo unspecified), the growth inhibition is 4%.

Consider `Cc1ccc2cc(C3NC(=O)c4ccccc4N3)c(Cl)nc2c1` (stereo unspecified), for which the growth inhibition was 4%.

As to `CC1=Nc2ccc(Cl)cc2C(c2ccccc2)N1CCNC(=O)CN(C)C` (stereo unspecified), the growth inhibition was 0%.

Turning to `CC(C)(C)C(=O)N(CCCCCCN1C[C@H](O)[C@@H](O)[C@H](O)[C@H]1CO)C1CCCCCC1`, the growth inhibition was 8%.

On to `O=C(c1[nH]nc2c1CCCC2)N1CCN(Cc2ccc3c(c2)OCO3)CC1`, for which the growth inhibition was 16.2%.

Take `CS(=O)(=O)c1cccc(-c2cnc3[nH]cc(-c4ccc(CCC(=O)O)cc4)c3c2)c1`: the growth inhibition was 0%.
